Screening results as filed in PubChem.
nsP2pro inh: inhibitors of chikungunya virus nsP2 protease; Q8JUX6; FRET peptide cleavage, nsP2pro, fluorescence 1 h; Potency, µM (doses to about 24.9 µM), for the others: at the top dose activity change, negative = inhibition, hits mostly inhibitors; 1.1% of 31,000 active; also: nearly all actives have a fitted effect of over 60% in size
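Recombinant nsP2pro (150 nM) was preincubated with compound 15 min at room temperature in 10 mM Tris-HCl pH 8.0, 0.01% Tween 20. Peptide 2 FRET substrate (2.5 uM) was then added and fluorescence read after 1 h. Seven-point series, up to 25 uM.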
nsP2 cell sec: cell-based CHIKV nsP2 protease inhibition, secondary; cell-based CHIKV nsP2 protease reporter assay; 10% of 450 active; shares compounds with nsP2pro inh; Potency, µM (top dose mostly 51.1 µM), for inactives: top-dose activity change, negative = inhibition, hits mostly inhibitors; also: nearly all actives have a fitted effect of over 70% in size
NSP2 full ctr: selectivity test for CHIKV nsP2 protease inhibitors: full-length NSP2; shares compounds with nsP2pro inh; Full-length CHIKV NSP2 protease enzymatic counterscreen; Potency, µM (doses to about 50.7 µM), inactives show top-dose activity change, negative = inhibition, hits mostly inhibitors; 39% of 410 active; also: nearly all actives have a fitted effect of over 65% in size
Furin counterscr: selectivity counter-screen for CHIKV nsP2 protease inhibitors: human furin; Potency, µM (titrated, usually from 50.6 µM), for the others: at the highest dose activity change, negative = inhibition, most hits filed as inhibitors; Recombinant human furin enzymatic counterscreen, fluorogenic substrate; shares compounds with nsP2pro inh; AID 1964102; 6% of 410 active
nsP2 NS23 pep: nsP2pro inhibition on native NS2/3 peptide substrate | shares compounds with nsP2pro inh | Purified CHIKV nsP2 protease, endogenous NS2/3 peptide cleavage | Potency, µM (top dose mostly 51 µM), inactives show at the highest dose activity change, negative = inhibition, hits mostly inhibitors | 34% of 410 active; also: nearly all actives have a fitted effect of over 55% in size
Papain cs: papain protease inhibition, counterscreen for nsP2pro inhibitors. shares compounds with nsP2pro inh. purified papain protease activity, enzymatic inhibition. Potency, µM (top dose mostly 51 µM), inactives show at the top dose activity change, negative = inhibition, hits mostly inhibitors. 5% of 410 active
Target sequence (P00784 whole entry, looked up): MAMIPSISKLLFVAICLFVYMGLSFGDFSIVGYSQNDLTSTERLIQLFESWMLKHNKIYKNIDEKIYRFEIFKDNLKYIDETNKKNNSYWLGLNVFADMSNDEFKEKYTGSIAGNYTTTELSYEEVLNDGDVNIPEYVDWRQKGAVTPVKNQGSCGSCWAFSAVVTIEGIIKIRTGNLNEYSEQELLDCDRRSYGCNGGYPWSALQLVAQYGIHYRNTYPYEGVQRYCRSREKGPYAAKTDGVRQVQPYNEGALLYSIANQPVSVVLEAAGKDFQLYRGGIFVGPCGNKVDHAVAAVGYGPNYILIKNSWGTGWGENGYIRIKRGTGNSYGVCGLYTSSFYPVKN
nsP2pro conf qHTS: confirmation of CHIKV nsP2 protease inhibitors; 43% of 410 active; CHIKV nsP2 protease enzymatic activity, qHTS; shares compounds with nsP2pro inh; AID 1964105; Potency, µM (top dose mostly 25.5 µM), for the others: at the highest dose activity change, negative = inhibition, most hits filed as inhibitors; also: nearly all actives have a fitted effect of over 75% in size
HCV NS3 4A cs: selectivity counter-screen for CHIKV nsP2 protease inhibitors: HCV NS3/4A | Potency, µM (top dose mostly 50.9 µM), usual class: inhibitors | HCV NS3/4A protease biochemical counterscreen | 20% of 410 active | shares compounds with nsP2pro inh; also: nearly all actives have a fitted effect of over 55% in size
An asterisk follows results filed as active; [ ] = remark or other dose. This excerpt belongs to a sample that is enriched for hits. Calls follow the shape of the full dose curve. % is scaled to controls: 0 for no effect and ±100 for the full control effect; potency is read from the fitted curve at half-maximal effect.

CC(C)c1cccc(-n2cnc3cc(C(=O)N4CCCCC4)ccc32)c1 was read as nsP2pro inh 1.4%.
For C=CCNC1=C2C[C@@H](C)C[C@H](OC)[C@H](O)[C@@H](C)/C=C(\C)[C@H](OC(N)=O)[C@@H](OC)/C=C\C=C(/C)C(=O)NC(=CC1=O)C2=O the results were nsP2pro inh -23.5%.
Cc1cc(NC(=O)Nc2nnc(-c3cccnc3)s2)ccc1Cl was read as nsP2pro inh 2.1%.
Screening Cc1occc1-c1ccc2ncnc(NCCc3cnc[nH]3)c2c1 returned nsP2pro inh inactive.
Cc1cccnc1NCCNC(=O)c1ccc(S(N)(=O)=O)cc1 was read as nsP2pro inh -10.6%.
Screening COCCCNC(=O)c1cnc2n[nH]c(-c3ccccc3)c2n1 returned nsP2pro inh 1.3%[39.2 µM].
Cc1ccc(S(=O)(=O)Nc2cnccc2C(=O)Nc2nc(-c3cccc(C)c3)cs2)cc1 was read as nsP2pro inh 3.4%.
`c1ccc(CN2CCC[C@H]2c2nc(-c3ccnc(N4CCOCC4)c3)no2)nc1` gave nsP2pro inh inactive.
`O=[N+]([O-])c1cc(S(=O)(=O)Nc2ccc(O)c3ccccc23)ccc1Cl` gave nsP2pro inh 5.01µM*, nsP2 cell sec inconclusive, NSP2 full ctr 16.3µM*, Furin counterscr -18.3%, nsP2 NS23 pep 11.6µM*, Papain cs inconclusive, nsP2pro conf qHTS 5.65µM* and HCV NS3 4A cs inactive.
Screening CNC1CCN(C(Cc2cccc(-c3ccncc3)c2)C(=O)c2sc3c(F)ccc(F)c3c2Cl)CC1 (centres undefined) returned nsP2 cell sec inconclusive, NSP2 full ctr inconclusive, Furin counterscr -11.3%, nsP2 NS23 pep -23.3%, Papain cs -7.9%, nsP2pro conf qHTS 33.8% and HCV NS3 4A cs inactive.
`CC(=O)Nc1ccc(S(=O)(=O)Nc2cccc3cccnc23)cc1` gave nsP2pro inh inactive.
COc1ccccc1C(=O)Nc1ccc(NC(=O)c2cccs2)cc1 was read as nsP2pro inh -7.5%.
`COc1ccccc1CN1CCC(CN(CC(C)C)C(=O)C2C=CCN2)CC1` (centres undefined) gave nsP2pro inh 4.1%.
For CN(C)c1cc(CNCC(C)(C)C)c(O)c2c1C[C@H]1C[C@H]3[C@H](N(C)C)C(=O)C(C(N)=O)=C(O)[C@@]3(O)C(=O)C1=C2O the results were nsP2pro inh 20.0%.
`C=CCN1C[C@H](C(=O)N(CCCN(C)C)C(=O)NCC)C[C@@H]2c3cccc4[nH]cc(c34)C[C@H]21` gave nsP2pro inh inconclusive, nsP2 cell sec 7.2%, NSP2 full ctr -7.5%, Furin counterscr -2.4%, nsP2 NS23 pep -8.2%, Papain cs -8.1%, nsP2pro conf qHTS 29.5% and HCV NS3 4A cs inactive.
Screening Cc1ccc2c(c1)/C(=C\c1cc(Cl)c(O)c(Cl)c1)C(=O)N2 returned nsP2pro inh inactive.
O=C(NCc1c(F)cc(F)cc1F)c1cn2c(c(O)c1=O)C(=O)N1[C@H]3CC[C@H](C3)O[C@@H]1C2 was read as nsP2pro inh 55.0%.
For COc1ccc([N+](=O)[O-])c(S(=O)(=O)c2ccc(Cl)cc2)n1 the results were nsP2pro inh 6.31µM*, nsP2 cell sec 2.06µM*, NSP2 full ctr 23.1µM*, Furin counterscr -1.2%, nsP2 NS23 pep 5.8µM*, Papain cs -10.5%, nsP2pro conf qHTS -97.8% and HCV NS3 4A cs inactive.
`COc1ccccc1NC(=O)Nc1ccc2ccccc2c1` gave nsP2pro inh 43.5%.
`COCC1CN(Cc2cccc(C#N)c2)CC12CCNCC2` (centres undefined) gave nsP2pro inh 10.7%.
O=C1c2ccccc2NC(c2ccc(-c3ccc(C(F)(F)F)cc3)o2)N1O (centres undefined) was read as nsP2pro inh 10µM*, nsP2 cell sec 20.6µM*, NSP2 full ctr 149.4%, Furin counterscr -8.2%, nsP2 NS23 pep 10.8%, Papain cs -13.8%, nsP2pro conf qHTS 34.5% and HCV NS3 4A cs inactive.
`O=C1NC2(CCN(C(=O)Cc3ccccc3)C2)OCc2ccccc21` (centres undefined) gave nsP2pro inh inactive.
For CCCS(=O)(=O)Nc1ccc(=O)n2c1[C@@H]1C[C@@H](CN(C(=O)c3ccc(F)cc3)C1)C2 the results were nsP2pro inh -1.4%[39.2 µM].
For COc1ccc(F)cc1-c1ccc(CN2CCC(NC(=O)c3ccc(Cl)cc3)C2)cc1 (centres undefined) the results were nsP2pro inh inactive.
Screening O=C(Nc1nc(-c2ccccc2)cs1)c1ccncc1NS(=O)(=O)c1cccnc1 returned nsP2pro inh inactive.
Screening Cn1cc(OCC(O)CNC(C)(C)C)c2ccccc2c1=O (centres undefined) returned nsP2pro inh -5.3%.
Screening O=C(NCC(=O)N1CCCCC1)Nc1ccc2nnsc2c1 returned nsP2pro inh 12.5%.
Screening OCC1(Cc2ccccc2F)CCCN(c2nnnn2-c2ccccc2)C1 (centres undefined) returned nsP2pro inh inactive.
Screening CCOc1ccc(-c2nc(CNC(=O)Nc3ccccc3)c(C)o2)cc1 returned nsP2pro inh -17.7%.
`C[C@@H](Oc1ccc2[nH]nc(/C=C/c3cnn(CCO)c3)c2c1)c1c(Cl)cncc1Cl` gave nsP2pro inh 62.4%.
For CCN(CC)CCCNc1sc(S(=O)(=O)c2ccccc2)nc1S(=O)(=O)c1ccc(Cl)cc1 the results were nsP2pro inh 30.5%.
